Results on 5 molecules are retold here after PubChem BioAssay.

A short description of assay [1]: E. coli DRC41 culture turbidity changes, primary screen, E. coli filamentation inducer project, strain DRC41, OD650, 48 h (AID 1152).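 Further: E. coli MC1000 strain DRC41 lacking acrAB efflux pump and sulA.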 As to conditions: E. coli DRC41 (acrAB sulA), higher = more signal, called active from +8 up or from −8 down.
Assay [2] is described as follows: small-molecule binders of probe aLefty1, primary screen, biochemical, small-molecule microarray, 635/667 nm fluorescence (AID 1153).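 Further: score merges spot fluorescence with signal-to-noise ratio from the scanned slide images.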 As to conditions: higher = more signal.
Assay [3] in a line: PSAC antagonists in infected red cells, primary screen, cell-based, P. falciparum Indochina, OD700, 1 h (AID 1154). As to conditions: P. falciparum Indochina infected RBC osmotic lysis, higher = more signal, called active from +8 up or from −8 down.
Assay [4] in a line: PSAC antagonists in infected red cells, primary screen, cell-based, P. falciparum Indochina, OD700, 2 h (AID 1155).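 Further: lysis reports solute entry through the parasite surface anion channel PSAC; channel blockers reduce lysis of infected cells.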 As to conditions: P. falciparum Indochina infected erythrocytes, osmotic lysis OD700; higher = more signal, called active from +8 up or from −8 down.
Assay [5] in a line: osmotic lysis modulators in infected erythrocytes, primary screen, PSAC antagonist project, cell-based, P. falciparum Indochina, OD700, 3 h (AID 1156). As to conditions: higher = more signal, called active from +8 up or from −8 down.
Assay [6] is described as follows: PSAC antagonists in infected red cells, primary screen, cell-based, P. falciparum Indochina, OD700, 18 h (AID 1157). The following applies: P. falciparum Indochina infected erythrocytes, osmotic lysis OD700, 18 h; higher = more signal, called active from +8 up or from −8 down.
The nature of assay [7]: modulators of S6 phosphorylation in cells, primary screen, cell-based, A549, cytoblot, luminescence, serum-stimulated (AID 1158).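 Further: serum-stimulated A549 lung adenocarcinoma cells; signal is phosphorylated S6 detected by cytoblot immunostaining with HRP secondary.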 As to conditions: A549 phospho-S6 cytoblot, 5 h, higher = more signal.
For assay [8], the target named is NADPH oxidase 2 (Homo sapiens) (UniProt P04839). The experiment in a line: NOX2-dependent H2O2 signal modulators, primary screen, NOX inhibitor project, cell-based, HEK293-NOX2, PMA-stimulated, Amplex Red fluorescence (AID 1159). Further: test concentration not given here. As to conditions: 45 min, higher = more signal, called active from +8 up or from −8 down.
In assay [9] the target is NADPH oxidase 4 (Homo sapiens) (UniProt Q9NPH5). In words: NOX4-dependent H2O2 signal modulators, primary screen, NOX inhibitor project, cell-based, HEK293-NOX4, tetracycline-induced, Amplex Red fluorescence (AID 1160). As to conditions: 45 min, higher = more signal, called active from +8 up or from −8 down.
Assay [10] deals with NADPH oxidase 5 (Homo sapiens) (UniProt Q96PH1). The experiment in a line: NOX5-dependent H2O2 signal modulators, primary screen, NOX inhibitor project, cell-based, HEK293-NOX5, Amplex Red fluorescence (AID 1161). As to conditions: HEK293-NOX5, ionomycin, 45 min, higher = more signal.
Assay [11] can be described thus: A549 cell viability effects, profiling panel, calcein-AM fluorescence, 48 h, basal (AID 1162). Further: test concentration not given here. As to conditions: higher = more signal.
Assay [12] is described as follows: adipocyte viability effects, profiling panel, cell-based, 3T3-L1 adipocytes, calcein-AM fluorescence, 48 h, basal (AID 1163). Further: test concentration not given here. As to conditions: 3T3-L1 adipocytes viability, higher = more signal.
Assay [13] in a line: HepG2 cell viability effects, profiling panel, calcein-AM fluorescence, 48 h, basal (AID 1164). Further: test concentration not given here. The following applies: higher = more signal.
Assay [14] is described as follows: MM1S cell viability effects, profiling panel, calcein-AM fluorescence, 48 h, basal (AID 1165).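 Further: viability of MM1S multiple myeloma cells under basal unstimulated conditions; test concentration not given here.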 The following applies: higher = more signal.
Assay [15] is described as follows: basal RPMI8226 viability, no added stimulus, profiling panel, cell-based, calcein-AM fluorescence, 48 h, PK04 Diversity Set (AID 1166).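 Further: cells grown under basal conditions without added stimulus; test concentration not given here.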 As to conditions: RPMI8226 myeloma viability, higher = more signal.
A short description of assay [16]: basal HepG2 mitochondrial membrane potential changes, profiling panel, cell-based, JC-1 fluorescence, 24 h, 100 nL compound (AID 1167). Further: test concentration not given here. The following applies: higher = more signal.
A short description of assay [17]: basal 3T3-L1 adipocyte mitochondrial potential changes, profiling panel, cell-based, JC-1 fluorescence, 3T3-L1 adipocytes, 24 h, 100 nL compound (AID 1168). Further: test concentration not given here. As to conditions: JC-1 mitochondrial fluorescence, higher = more signal, called active from +8 up or from −8 down.
Assay [18] is described as follows: basal RPMI8226 mitochondrial membrane potential changes, profiling panel, cell-based, JC-1 fluorescence, 24 h, 100 nL compound (AID 1169). Further: test concentration not given here. The following applies: RPMI8226 myeloma, JC-1 mitochondrial potential fluorescence, higher = more signal.
Assay [19] is described as follows: basal MM1S mitochondrial membrane potential changes, profiling panel, cell-based, JC-1 fluorescence, 24 h, 100 nL compound (AID 1170). Further: test concentration not given here. The following applies: higher = more signal.
Assay [20] can be described thus: A549 lung cancer cell viability effects, profiling panel, resazurin fluorescence, 24 h, PK04 Diversity Set (AID 1171). Further: test concentration not given here. As to conditions: higher = more signal, called active from +8 up or from −8 down.

Structures are written as SMILES. Active and inactive are the calls of the source.

Sequence of NADPH oxidase 5 (Homo sapiens) (Q96PH1 whole entry, looked up): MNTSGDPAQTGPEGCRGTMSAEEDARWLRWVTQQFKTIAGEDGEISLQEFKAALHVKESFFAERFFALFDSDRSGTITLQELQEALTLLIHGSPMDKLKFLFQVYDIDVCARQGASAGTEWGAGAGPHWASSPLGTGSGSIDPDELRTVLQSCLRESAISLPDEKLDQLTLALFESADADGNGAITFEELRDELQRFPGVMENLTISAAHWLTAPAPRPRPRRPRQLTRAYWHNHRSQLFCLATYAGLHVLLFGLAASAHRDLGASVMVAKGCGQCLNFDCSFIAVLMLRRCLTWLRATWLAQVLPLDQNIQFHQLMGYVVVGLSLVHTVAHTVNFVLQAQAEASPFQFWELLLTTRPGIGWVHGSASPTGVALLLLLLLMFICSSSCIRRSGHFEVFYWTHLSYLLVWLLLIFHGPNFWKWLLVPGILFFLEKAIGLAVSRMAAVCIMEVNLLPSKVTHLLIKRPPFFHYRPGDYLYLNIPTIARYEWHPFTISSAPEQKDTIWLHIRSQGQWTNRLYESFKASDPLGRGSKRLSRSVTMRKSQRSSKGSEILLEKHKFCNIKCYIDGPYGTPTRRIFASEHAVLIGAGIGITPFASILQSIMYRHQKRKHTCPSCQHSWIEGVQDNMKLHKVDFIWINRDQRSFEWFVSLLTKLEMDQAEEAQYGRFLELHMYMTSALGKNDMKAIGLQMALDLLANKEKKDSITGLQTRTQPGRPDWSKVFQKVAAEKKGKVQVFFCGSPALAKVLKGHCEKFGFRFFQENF
Sequence of NADPH oxidase 2 (Homo sapiens) (P04839 whole entry, looked up): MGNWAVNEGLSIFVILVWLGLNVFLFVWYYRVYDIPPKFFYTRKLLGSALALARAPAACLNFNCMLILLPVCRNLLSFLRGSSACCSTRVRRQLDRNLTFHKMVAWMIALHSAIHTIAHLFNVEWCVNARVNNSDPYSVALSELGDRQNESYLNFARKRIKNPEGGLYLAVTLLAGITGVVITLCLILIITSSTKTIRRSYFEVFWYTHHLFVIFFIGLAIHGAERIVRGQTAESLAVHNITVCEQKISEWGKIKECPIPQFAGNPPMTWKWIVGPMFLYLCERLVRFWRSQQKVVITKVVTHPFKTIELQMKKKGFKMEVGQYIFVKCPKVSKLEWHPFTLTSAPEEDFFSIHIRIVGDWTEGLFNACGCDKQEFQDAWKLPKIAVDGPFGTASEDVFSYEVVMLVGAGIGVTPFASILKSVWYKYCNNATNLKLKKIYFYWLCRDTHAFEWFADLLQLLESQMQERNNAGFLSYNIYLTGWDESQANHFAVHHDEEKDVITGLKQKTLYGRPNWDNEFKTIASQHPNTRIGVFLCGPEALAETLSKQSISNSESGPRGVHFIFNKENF
Sequence of NADPH oxidase 4 (Homo sapiens) (Q9NPH5 whole entry, looked up): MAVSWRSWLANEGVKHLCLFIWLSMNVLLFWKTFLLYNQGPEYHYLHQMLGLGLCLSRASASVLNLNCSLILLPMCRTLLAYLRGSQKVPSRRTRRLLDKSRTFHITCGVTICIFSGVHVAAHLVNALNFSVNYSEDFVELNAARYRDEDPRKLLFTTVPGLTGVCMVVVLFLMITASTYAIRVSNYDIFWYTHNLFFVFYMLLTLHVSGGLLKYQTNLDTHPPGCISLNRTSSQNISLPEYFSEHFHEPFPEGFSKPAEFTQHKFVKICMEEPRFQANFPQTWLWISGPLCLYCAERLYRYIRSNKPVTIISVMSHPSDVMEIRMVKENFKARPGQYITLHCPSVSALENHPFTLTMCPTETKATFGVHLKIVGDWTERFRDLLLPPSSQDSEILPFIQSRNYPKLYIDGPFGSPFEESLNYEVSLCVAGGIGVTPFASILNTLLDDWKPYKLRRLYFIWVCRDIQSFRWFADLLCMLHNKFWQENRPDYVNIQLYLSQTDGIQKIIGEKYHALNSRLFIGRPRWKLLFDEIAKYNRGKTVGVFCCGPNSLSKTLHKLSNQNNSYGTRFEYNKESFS

`CO[C@H]1O[C@H](CO)[C@@H](OC(=O)Nc2ccc(C(F)(F)F)cc2)[C@H](OC(=O)Nc2ccccc2-c2ccccc2)[C@H]1OC(=O)Nc1ccccc1-c1ccccc1`: the z-score is -1.16 (inactive) in [1]; 3.1 (inactive) in assay [3]; 1.18 (inactive) in assay [4]; -2.21 (inactive) in [5]; 1.16 (inactive) in assay [6]; -0.413 in assay [7]. In addition, the z-score in [8] is -3.25 (inactive); in [9], -1.07 (inactive); in [10], -0.439; in [11], -4.38; in [12], 0.158; in assay [13] it was -5.26. Besides, the z-score was -3.52 in [14]; -3.98 in [15]; 0.235 in assay [16]; 0.0902 (inactive) in assay [17]; -0.867 in assay [18]; -1.76 in [19]. The z-score in [20] is -6.26 (inactive). This molecule gave a composite z-score in assay [2] of 0.398.

On to `COC(=O)[C@@]1(CCS(=O)(=O)c2ccccc2)N=C(c2ccc(OCCCO)cc2)O[C@H]1c1ccccc1N=[N+]=[N-]`, for which the z-score in [1] was -0.527 (inactive); in [3] it was 26.9 (active); in assay [4] it was 22.3 (active); in assay [5] it was 1.09 (inactive); in assay [6] it was 3.42 (inactive); in assay [7], 0.819. The z-score in assay [8] is -1.31 (inactive); in [9], 1.02 (inactive); in assay [10] it was -1.59; in assay [11] it was -1.66; in assay [12] it was 0.81; in [13] it was -0.474. The z-score is -0.746 in assay [14]; 0.206 in [15]; 0.335 in assay [16]; -0.852 (inactive) in assay [17]; -0.687 in assay [18]; -0.426 in [19]. For the same molecule, in assay [20], the z-score is -2.02 (inactive). This molecule also came in with a composite z-score in assay [2] of -0.0559.

In the case of `COC(=O)C1=CC(CCCO)=CC(c2ccc(CN3CCCC3)cc2)N(Cc2sc3ccccc3c2Cl)C=C1C(=O)OC` (stereo not given), the z-score in [1] was 1.68 (inactive); in assay [3] it was 3.27 (inactive); in [4] it was -0.28 (inactive); in assay [5], -0.235 (inactive); in assay [6] it was -1.02 (inactive); in assay [7], 1.6. The z-score in assay [8] is 0.613 (inactive); in assay [9], 0.311 (inactive); in assay [10] it was 0.116; in [11], 1.38; in assay [12], 0.0739; in assay [13] it was 1.72. The z-score in assay [14] was 0.217; in [15] it was 0.662; in [16] it was 4.71; in assay [17], 0.531 (inactive); in assay [18], 0.393; in assay [19], 2.3. The z-score in assay [20] is -0.142 (inactive). In addition, the composite z-score in [2] is 1.17.

In the case of `CC(C)C[C@H]1NC(=O)[C@H](Cc2ccccc2)NC(=O)[C@@]23C(=O)N[C@@H](Cc4ccccc4)C2[C@H](C)[C@@]2(C)O[C@H]2C3/C=C/C/C=C\CNC1=O` (stereo not given in full), the z-score in assay [1] was -1 (inactive); in assay [3], 0.133 (inactive); in assay [4], -0.209 (inactive); in [5] it was 0.0708 (inactive); in assay [6] it was -0.308 (inactive); in assay [7], -0.129. Besides, the z-score in assay [8] is 1.05 (inactive); in assay [9], 0.819 (inactive); in assay [10], -1.37; in assay [11], -0.0322; in assay [12], 0.13; in assay [13] it was -1.04. Further, the z-score in [14] is -0.356; in [15], -0.718; in assay [16] it was -1.07; in [17], 0.0338 (inactive); in assay [18] it was 0.478; in assay [19], 0.704. In addition, in assay [20], the z-score was 0.395 (inactive). The composite z-score in assay [2] was -0.145.

In the case of `COc1ccc([Si](C)(C)[C@@H]2[C@@H](CC(=O)N(CCO)Cc3ccccc3)O[C@]3(C(=O)N(Cc4ccc(N5CCC5=O)cc4)c4ccccc43)[C@H]2C)cc1`, the z-score in [1] is 1.12 (inactive); in assay [3], 6.38 (inactive); in assay [4], 0.924 (inactive); in [5], -0.709 (inactive); in assay [6] it was -1.27 (inactive); in [7] it was 0.838. Further, the z-score in [8] was 1.53 (inactive); in assay [9], 1.41 (inactive); in assay [10], 3.52; in [11] it was -0.361; in [12] it was 2.28; in assay [13], -1.34. The z-score is -1.28 in [14]; -3.15 in assay [15]; 0.768 in [16]; 1.95 (inactive) in assay [17]; -0.944 in assay [18]; -0.83 in assay [19]. In assay [20], the z-score is -1.37 (inactive). Besides, the composite z-score in [2] was -0.399.
